Test systems include T-47D breast; BT-549 breast; MDA-MB-435 melanoma; SW-620 colon; MCF7 breast; HCT-116 colon; HCC-2998 colon; KM12 colon.
Test in all cases: NCI-60 one-dose screen, 48 h (100 = growth as untreated, 0 = no growth, -100 = all killed)
What all share (details): 10 µM unless noted

This is part of a sample that, as a whole, favours compounds with a hit. Of some 83,000 tested, about 20% had one in any assay.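 Plates (96-well) were seeded with cells, treated with compound at one concentration, and incubated for 48 hours before percent growth was determined.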 A number with no mark means an inactive call. Activity calls are given as the source filed them. Rule for the calls: active = growth percent below 10; inactive = the rest.

The results in this text go back to PubChem BioAssay (NCI).

Consider `CC(C)CCN(CCC(C)C)CC(O)c1cc2c(c3ccccc13)CCCC2` (stereo not given), for which the growth in the assay on T-47D breast was 59%; with BT-549 breast it was 103%; in the assay with MDA-MB-435 melanoma it was 98.4%; with SW-620 colon, 59%; with MCF7 breast, 78.5%; with HCT-116 colon, 50.5%. Besides, the results for the growth in the assay with HCC-2998 colon and in the assay on KM12 colon were 30.1% and 64.6%, respectively.

Take `CCN1CCN(CCNc2nccc(-c3c(-c4ccc(F)c(OC)c4)nc4sccn34)n2)S1(=O)=O`: the growth in the assay with T-47D breast is 87.3%; with BT-549 breast, 93.2%; in the assay with MDA-MB-435 melanoma, 26.6%; in the assay with SW-620 colon, 87.4%; in the assay with MCF7 breast, 50%; in the assay with HCT-116 colon, 44.5%. In addition, the growth with HCC-2998 colon was 89%; in the assay on KM12 colon, 74.2%.

In the case of `CC(C)(C)n1cc(-c2ccnc(NCCCNS(=O)(=O)c3ccc(C(F)(F)F)cc3)c2)c(-c2cccc(F)c2)n1`, the growth was 64.5% with T-47D breast; 84% in the assay on BT-549 breast; 93.7% in the assay on MDA-MB-435 melanoma; 90% with SW-620 colon; 66.2% in the assay on MCF7 breast; 54.4% with HCT-116 colon. In addition, the growth is 106% in the assay with HCC-2998 colon and 65.7% in the assay with KM12 colon.

Turning to `CCOC(=O)c1c(C)nc2ccccc2c1/C=C/c1ccccc1`, the growth was 25.7% in the assay on T-47D breast; 61.7% in the assay on BT-549 breast; 70.2% in the assay on MDA-MB-435 melanoma; 91.1% in the assay on SW-620 colon; 65.5% in the assay with MCF7 breast; 59.5% in the assay on HCT-116 colon. Moreover, the figures for the growth in the assay on HCC-2998 colon and with KM12 colon were 87.2% and 71.8%, respectively.

As to `COC1=C(C)C(=O)N2[C@@H]1[C@H](c1ccccc1)OC21C=CC(=O)C=C1`, the growth in the assay on T-47D breast is 17.6%; in the assay on BT-549 breast, -34.1% (active); in the assay with MDA-MB-435 melanoma it was -48.8% (active); with SW-620 colon, -36% (active); in the assay on MCF7 breast, 7.61% (active); in the assay with HCT-116 colon, -51% (active). Also, the growth is 35.7% with HCC-2998 colon and 52.8% with KM12 colon.

With `Ic1ccccc1I`, the growth is 107% with T-47D breast; 115% in the assay with BT-549 breast; 111% in the assay with MDA-MB-435 melanoma; 108% in the assay on SW-620 colon; 91.5% with MCF7 breast; 98.5% in the assay with HCT-116 colon. The growth was 98.2% with HCC-2998 colon and 104% with KM12 colon.

As to `NC(=O)c1c(NC(=O)c2cccs2)sc2c1CCC(=O)C2`, the growth with T-47D breast was 8.16% (active); in the assay on BT-549 breast, 8.21% (active); with MDA-MB-435 melanoma, 43.7%; in the assay on SW-620 colon, 15.1%; in the assay with MCF7 breast it was 45.1%; in the assay on HCT-116 colon, 4.11% (active). Moreover, the growth in the assay with HCC-2998 colon was 72.9%; in the assay on KM12 colon, 20.3%.

As to `CCC1S/C(=N\N=C(\C)c2cc3cc(Cl)ccc3o2)N(c2ccccc2)C1=O` (stereo not given), the growth with T-47D breast is 88.5%; in the assay on BT-549 breast, 119%; with MDA-MB-435 melanoma, 96.4%; in the assay with SW-620 colon it was 90%; in the assay with MCF7 breast it was 100%; in the assay on HCT-116 colon, 84.2%. Also, the growth with HCC-2998 colon was 83.2%; in the assay on KM12 colon, 91.6%.

For the compound `CNC(=O)c1cc(Oc2ccc3c(c2)sc2nc(-c4ccc(OC)cc4)cn23)ccn1`, the growth with T-47D breast is 46.4%; in the assay on BT-549 breast, 52.4%; in the assay on MDA-MB-435 melanoma, 5.17% (active); in the assay on SW-620 colon, 77.7%; with MCF7 breast, 12.9%; in the assay on HCT-116 colon, 16%. In addition, the growth is 17.4% in the assay on HCC-2998 colon and 58.9% in the assay on KM12 colon.

For `COc1cccc(Nc2ncnc3cc(NC(=O)CCl)ccc23)c1`, the growth in the assay on T-47D breast is -32.6% (active); in the assay on BT-549 breast, -28.7% (active); in the assay with MDA-MB-435 melanoma, -82% (active); in the assay with SW-620 colon it was -73.6% (active); with MCF7 breast, -8.63% (active); in the assay on HCT-116 colon, -53.8% (active). Moreover, the growth is 23% in the assay on HCC-2998 colon and -68.5% (active) in the assay on KM12 colon.

On to `O=C1/C(=C/c2ccc(F)cc2)CN(C(=O)C(Cl)Cl)C/C1=C\c1ccc(F)cc1`, for which the growth with T-47D breast was -22.4% (active); in the assay on BT-549 breast, -80.1% (active); in the assay on MDA-MB-435 melanoma, -93.7% (active); with SW-620 colon, -73.1% (active); in the assay on MCF7 breast it was -60.9% (active); in the assay with HCT-116 colon, -92.8% (active). The growth with HCC-2998 colon is -89.3% (active); in the assay on KM12 colon, -66.3% (active).

With `COc1ccc(C2=NN(C(C)=O)C(c3cn(-c4ccccc4)nc3-c3ccc(Cl)cc3)C2)cc1` (stereo not given), the growth with T-47D breast was 7.93% (active); in the assay with BT-549 breast, 48.4%; in the assay with MDA-MB-435 melanoma, 34.2%; with SW-620 colon, 17.3%; in the assay on MCF7 breast it was 21.8%; with HCT-116 colon, -11.6% (active). Besides, the growth with HCC-2998 colon was 36.3%; in the assay with KM12 colon it was 29.6%.

For the compound `COc1cc(OC)cc(-c2ccc(-c3ccc(C(=N)N)o3)o2)c1`, the growth with T-47D breast was 49.3%; in the assay with BT-549 breast, 85.8%; in the assay with MDA-MB-435 melanoma it was -27.5% (active); in the assay with SW-620 colon it was 2.04% (active); in the assay on MCF7 breast, 8.92% (active); in the assay on HCT-116 colon, -8.08% (active). Besides, the growth with HCC-2998 colon is -36.8% (active); in the assay on KM12 colon, 17.6%.

With `CN1CCN(C(=O)C(C)(C)c2ccc(C(=O)Nc3cn4cc(-c5ccncc5)ccc4n3)cc2)CC1`, the growth was 3.75% (active) with T-47D breast; 7.86% (active) with BT-549 breast; 14.2% with MDA-MB-435 melanoma; 11.1% in the assay on SW-620 colon; -0.0814% (active) in the assay on MCF7 breast; 5.31% (active) with HCT-116 colon. The growth with HCC-2998 colon is 13.9%; in the assay on KM12 colon it was 7.82% (active).

For `Clc1c(Cl)[n+](Cc2ccc3ccccc3c2)cn1Cc1ccc2ccccc2c1`, the growth is -3.8% (active) in the assay with T-47D breast; -69.5% (active) in the assay with BT-549 breast; -31.4% (active) in the assay on MDA-MB-435 melanoma; 34.4% in the assay on SW-620 colon; 11.8% with MCF7 breast; 7.02% (active) in the assay with HCT-116 colon. For the same compound, the figures for the growth with HCC-2998 colon and in the assay on KM12 colon were 16% and -67.6% (active), respectively.
